# Measured values as given in the supplement of paper PMC12808144.
# Where a name gives a salt, the structure may show the parent alone. Values without a mark were called inactive.
# Tests used:
# Mel-DCC-11 = experiment: cell viability relative to DMSO control (fraction of DMSO control); higher = less cytotoxic, active = 0.5 or less; details: 1 µM; 120 h
# Method in brief: (§1)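 Three cell types were screened against 315 approved anti-cancer drugs from TargetMol, acoustically pre-spotted in 384-well plates at 1 µM in duplicate over 120 h: NHEM-hTERT immortalized melanocytes (2500/well), patient-derived Mel-DCC-11 and its resistant subline Mel-DCC-11-R (both 1500/well), all in 40 µl per well. The subline was tested alone and with 8 µM of its selecting drug. Viability, measured by luminescence, was normalised to vehicle controls and averaged across duplicates, with ATPlite 1step as the readout.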
# NHEM-hTERT = experiment: as above; details: 1 µM; 120 h
# Method in brief: as §1
# Mel-DCC-11-R = experiment: cell viability relative to DMSO control (fraction of DMSO control); higher = less cytotoxic, active = 0.8 or less; details: 1 µM, 120 h
# Method in brief: as §1
SMILES,cell viability (Mel-DCC-11),cell viability (NHEM-hTERT),cell viability (Mel-DCC-11-R; vemurafenib co-treatment 0 µM),cell viability (Mel-DCC-11-R; vemurafenib co-treatment 8 µM)
CN(C)C/C=C/C(=O)Nc1cc2c(Nc3ccc(F)c(Cl)c3)ncnc2cc1O[C@H]1CCOC1 [Afatinib],0.77,1.01,,
CC(=O)c1c(C)c2cnc(Nc3ccc(N4CCNCC4)cn3)nc2n(C2CCCC2)c1=O.Cl [Palbociclib hydrochloride],0.591,1.05,,
COc1cccc2c1C(=O)c1c(O)c3c(c(O)c1C2=O)C[C@@](O)(C(=O)CO)C[C@@H]3O[C@H]1C[C@H](N)[C@H](O)[C@H](C)O1.Cl [Doxorubicin hydrochloride],0.133 (active),0.454 (active),,
COc1c2occc2cc2ccc(=O)oc12 [8-Methoxypsoralen],0.799,1.09,,
CC(=O)c1c(C)c2cnc(Nc3ccc(N4CCNCC4)cn3)nc2n(C2CCCC2)c1=O [Palbociclib],0.763,0.993,,
CNC(=O)c1ccccc1Sc1ccc2c(/C=C/c3ccccn3)n[nH]c2c1 [Axitinib],1.51,0.879,,
C[C@]12CC[C@H](O)CC1=CC[C@@H]1[C@@H]2CC[C@]2(C)C(c3cccnc3)=CC[C@@H]12 [Abiraterone],1.28,0.938,,
CC(=O)Nc1cccc(-n2c(=O)n(C3CC3)c(=O)c3c(Nc4ccc(I)cc4F)n(C)c(=O)c(C)c32)c1 [Trametinib],0.0655 (active),0.453 (active),,
CCN(CC)CCNC(=O)c1c(C)[nH]c(/C=C2\C(=O)Nc3ccc(F)cc32)c1C [Sunitinib],0.532,0.591,,
COc1cccc2c1C(=O)c1c(O)c3c(c(O)c1C2=O)C[C@@](O)(C(=O)CO)C[C@@H]3O[C@H]1C[C@H](N)[C@H](O[C@H]2CCCCO2)[C@H](C)O1 [Pirarubicin],0.0404 (active),0.839,,
CC1(COc2ccc3c(c2)ncn3-c2ccc3cccc(N4CCC(N)CC4)c3n2)COC1 [Crenolanib],1.81,0.873,,
Cl.N=C1CCCN1Cc1[nH]c(=O)[nH]c(=O)c1Cl [Tipiracil hydrochloride],0.924,0.914,,
COC(=O)/C=C/C(=O)OC [Dimethyl fumarate],1.12,1.33,,
CCC1(O)C(=O)OCc2c1cc1n(c2=O)Cc2cc3cc(O)ccc3nc2-1 (centres undefined) [Hydroxy Camptothecine],0.233 (active),0.899,,
c1cn2cc(-c3ccc4cn[nH]c4c3)nc(Nc3ccc(N4CCOCC4)cc3)c2n1 [Entospletinib],0.988,0.558,,
CC(=O)O[C@H]1C(=O)[C@]2(C)[C@@H](O)C[C@H]3OC[C@@]3(OC(C)=O)[C@@H]2[C@@H](OC(=O)c2ccccc2)[C@]2(O)C[C@H](OC(=O)[C@H](O)[C@@H](NC(=O)c3ccccc3)c3ccccc3)C(C)=C1C2(C)C [Paclitaxel],0.453 (active),0.569,1.06,0.526 (active)
COc1cc(Nc2c(C#N)cnc3cc(OCCCN4CCN(C)CC4)c(OC)cc23)c(Cl)cc1Cl [Bosutinib],1.06,1.12,,
C=CC(=O)N1CCC[C@@H](n2nc(-c3ccc(Oc4ccccc4)cc3)c3c(N)ncnc32)C1 [Ibrutinib],0.492 (active),1.05,,
CC(C)C[C@H](NC(=O)[C@H](Cc1ccccc1)NC(=O)c1cnccn1)B(O)O [Bortezomib],0.0258 (active),0.0282 (active),,
Cl.Cl.Cl.Cl.Cl.Cl.Cl.Cl.c1cc(CN2CCCNCCNCCCNCC2)ccc1CN1CCCNCCNCCCNCC1 [AMD 3100 octahydrochloride],1.17,1.14,,
N#Cc1ccnc(N2C(=O)CC[C@H]2C(=O)N(c2cncc(F)c2)[C@H](C(=O)NC2CC(F)(F)C2)c2ccccc2Cl)c1 [Ivosidenib],1.32,1.27,1.25,1.06
CCN(CC)C(=S)SSC(=S)N(CC)CC [Disulfiram],0.0336 (active),1.05,,
Nc1nc(=O)c2c(CCc3ccc(C(=O)N[C@@H](CCC(=O)[O-])C(=O)[O-])cc3)c[nH]c2[nH]1.[Na+].[Na+] [Pemetrexed Disodium Hydrate],1.02,0.995,,

SMILES,cell viability (Mel-DCC-11),cell viability (NHEM-hTERT),cell viability (Mel-DCC-11-R; vemurafenib co-treatment 0 µM),cell viability (Mel-DCC-11-R; vemurafenib co-treatment 8 µM)
CCS(=O)(=O)N1CC(CC#N)(n2cc(-c3ncnc4[nH]ccc34)cn2)C1 [Baricitinib],1.14,1.07,,
NC(=O)N1CCC(CC(=O)N2CCC([C@H]3c4ncc(Br)cc4CCc4cc(Cl)cc(Br)c43)CC2)CC1 [Lonafarnib],0.726,0.9,,
CN(C)C(=O)COC(=O)Cc1ccc(OC(=O)c2ccc(N=C(N)N)cc2)cc1.CS(=O)(=O)O [Camostat mesilate],1.03,0.975,,
C[C@]12CC[C@@H]3c4ccc(O)cc4C[C@@H](CCCCCCCCCS(=O)CCCC(F)(F)C(F)(F)F)[C@H]3[C@@H]1CC[C@@H]2O (some centres undefined) [Fulvestrant],1.05,0.817,,
Nc1ncn([C@H]2C[C@H](O)[C@@H](CO)O2)c(=O)n1 [Decitabine],2.02,0.907,,
CNC(=O)c1cc(Oc2ccc(NC(=O)Nc3ccc(Cl)c(C(F)(F)F)c3)cc2)ccn1.Cc1ccc(S(=O)(=O)O)cc1 [Sorafenib tosylate],1.35,0.904,,
CC(C)(O)CNc1nc(Nc2ccnc(C(F)(F)F)c2)nc(-c2cccc(C(F)(F)F)n2)n1 [Enasidenib],0.875,1.09,,
O=c1[nH]cc(F)c(=O)[nH]1 [Fluorouracil],1.46,1.01,1.14,1.06
NC(=O)c1ncn([C@@H]2O[C@H](CO)[C@@H](O)[C@H]2O)c1N [AICAR (Acadesine)],1.34,1.06,,
COc1cc2c(N3CCN(C(=O)Nc4ccc(OC(C)C)cc4)CC3)ncnc2cc1OCCCN1CCCCC1 [Tandutinib],1.21,1.15,,
Cn1cnc2c(F)c(Nc3ccc(Br)cc3F)c(C(=O)NOCCO)cc21 [Binimetinib],0.195 (active),0.934,,
CC(=O)O[C@@]12CO[C@@H]1C[C@H](O)[C@@]1(C)C(=O)[C@H](O)C3=C(C)[C@@H](OC(=O)[C@H](O)[C@@H](NC(=O)OC(C)(C)C)c4ccccc4)C[C@@](O)([C@@H](OC(=O)c4ccccc4)[C@H]21)C3(C)C [Docetaxel],0.61,0.707,,
C/C(=C\c1csc(C)n1)[C@@H]1C[C@@H]2O[C@]2(C)CCC[C@H](C)[C@H](O)[C@@H](C)C(=O)C(C)(C)[C@@H](O)CC(=O)N1 [Ixabepilone],0.316 (active),0.595,,
N#CC[C@H](C1CCCC1)n1cc(-c2ncnc3[nH]ccc23)cn1 [(R)-Ruxolitinib],1.03,1.1,0.967,1.03
COc1c(OCCCN2CCOCC2)ccc2c1N=C(NC(=O)c1cnc(N)nc1)N1CCN=C21 [Copanlisib],0.966,0.829,0.671 (active),0.254 (active)
COc1cc([C@@H]2c3cc4c(cc3[C@@H](O[C@@H]3O[C@@H]5CO[C@@H](C)O[C@H]5[C@H](O)[C@H]3O)C3COC(=O)C32)OCO4)cc(OC)c1O (some centres undefined) [Etoposide],1.4,0.798,1.26,0.859
O.S=c1nc[nH]c2nc[nH]c12 [6-Mercaptopurine monohydrate],0.736,0.937,0.725 (active),0.881
COC(=O)N[C@H](C(=O)N1CC2(CC2)C[C@H]1c1ncc(-c2ccc3c(c2)C(F)(F)c2cc(-c4ccc5nc([C@@H]6[C@H]7CC[C@H](C7)N6C(=O)[C@@H](NC(=O)OC)C(C)C)[nH]c5c4)ccc2-3)[nH]1)C(C)C [Ledipasvir],1.1,1.26,1.13,0.51 (active)
CS(=O)(=O)CCNCc1ccc(-c2ccc3ncnc(Nc4ccc(OCc5cccc(F)c5)c(Cl)c4)c3c2)o1.Cc1ccc(S(=O)(=O)O)cc1.Cc1ccc(S(=O)(=O)O)cc1 [Lapatinib Ditosylate],1.29,1.13,1.27,0.885
CCc1cc2c(cc1N1CCC(N3CCOCC3)CC1)C(C)(C)c1[nH]c3cc(C#N)ccc3c1C2=O [Alectinib],1.2,0.977,1.12,0.888
Nc1ccccc1NC(=O)c1ccc(CNC(=O)OCc2cccnc2)cc1 [Entinostat],1.48,0.554,0.989,1.01
C#CCC(Cc1cnc2nc(N)nc(N)c2n1)c1ccc(C(=O)N[C@@H](CCC(=O)O)C(=O)O)cc1 (some centres undefined) [Pralatrexate],1.03,0.982,0.982,1.09
